Among the data in PubChem BioAssay (NCI) are growth values, retold here.

Common to all, as to assay: NCI-60 one-dose screen, 48 h (100 = growth as untreated, 0 = no growth, -100 = all killed)
For assay [1], the system named is NCI-H23 lung. To be noted: 10 µM unless noted.
Assay [2] relates to NCI-H226 lung. The settings on record: 10 µM unless noted.
Assay [3] concerns NCI-H322M lung. To be noted: 10 µM unless noted.
The subject of assay [4] is HOP-62 NSCLC. To be noted: 10 µM unless noted.
Assay [5] has as its system NCI-H460 lung. To be noted: 10 µM unless noted.
The test system of assay [6] is HOP-92 NSCLC. The settings on record: 10 µM unless noted.
In assay [7] the test system is NCI-H522 lung. The settings on record: 10 µM unless noted.
Assay [8] relates to A549/ATCC NSCLC. The settings on record: 10 µM unless noted.
Assay [9] deals with 786-0 renal. To be noted: 10 µM unless noted.
Assay [10] deals with COLO 205 colon. To be noted: 10 µM unless noted.
For assay [11], the system named is DU-145 prostate. The settings on record: 10 µM unless noted.
Assay [12] concerns K-562 leukemia. The settings on record: 10 µM unless noted.
In assay [13] the test system is MALME-3M melanoma. To be noted: 10 µM unless noted.
Assay [14] has as its system MDA-MB-231 breast. To be noted: 10 µM unless noted.
Assay [15] has as its system RXF 393 renal. The settings on record: 10 µM unless noted.
Assay [16] deals with SF-268 CNS. To be noted: 10 µM unless noted.
The test system of assay [17] is SF-295 CNS. The settings on record: 10 µM unless noted.
Assay [18] has as its system SF-539 CNS. The settings on record: 10 µM unless noted.
Assay [19] deals with UACC-257 melanoma. To be noted: 10 µM.
Assay [20] concerns M14 melanoma. To be noted: 10 µM unless noted.

The panel holds about 83,000 compounds, 20% with a hit somewhere; the sample as a whole holds those more often.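 Activity criterion: percent growth below 10, measured after cells in 96-well plates were exposed to a single compound concentration for 48 hours.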 Unmarked numbers belong to inactive results. Calls of active or inactive are those of the source.

For the compound `COc1cc2nc(SCc3cc(OC)c(OC)c(OC)c3)n(Cc3ccccc3)c(=O)c2cc1OC`, the growth in assay [1] is 20.5%; in [2], 49.7%; in assay [3], 45.4%; in assay [4], 41.4%; in [5], 22.3%; in [6] it was 62.7%. Also, the growth in assay [7] is -33% (active); in assay [8], 36.9%; in assay [9] it was 36.8%; in [10], 7.38% (active); in assay [11], 49.8%; in assay [12] it was 10.2%. The growth in assay [13] was 21.9%; in [14], 36%; in [15] it was 4.55% (active); in [16] it was 37.9%; in assay [17], 19.7%; in assay [18], -6.22% (active). For the same compound, the growth in [19] is 63.3%; in assay [20], 14.9%.

For `N#Cc1ncc(-c2ccc(F)c(F)c2F)c(NC2CCCCCC2)n1`, the growth was 88.1% in assay [1]; 93.8% in assay [2]; 85.7% in [3]; 82.3% in assay [4]; 98.9% in assay [5]; 65.1% in [6]. The growth was 72% in [7]; 89.3% in [8]; 87.1% in assay [9]; 99.8% in assay [10]; 95.8% in assay [11]; 76.8% in [12]. The growth is 131% in assay [13]; 67% in assay [14]; 77.5% in [15]; 66.6% in assay [16]; 97.8% in assay [17]; 93.7% in assay [18]. In addition, the growth is 81.5% in assay [19] and 97.8% in assay [20].

With `CCC1CCc2nc3sc(C(=O)Nc4ccccc4F)c(N)c3cc2C1` (stereo not given), the growth in assay [1] was 78.2%; in assay [2] it was 89.8%; in assay [3], 92.8%; in assay [4], 76.4%; in [5] it was 75.4%; in assay [6], 58.3%. For the same compound, the growth was 71.9% in [7]; 79.5% in [8]; 91.4% in [9]; 64.2% in [10]; 55.8% in [11]; 37.8% in [12]. The growth in assay [13] is 48.7%; in assay [14], 69.9%; in assay [15], 79.6%; in assay [16] it was 61.5%; in assay [17], 46.6%; in [18], 75%. For the same compound, the growth in assay [19] is 57.5%; in assay [20] it was 44.4%.

Take `COc1ccc(OC)c(-c2ccc(-c3ccccc3N)c3[nH]c4ccccc4c23)c1`: the growth in [1] was 74.5%; in assay [2], 75.2%; in [3], 90.1%; in assay [4], 80.9%; in assay [5] it was 92.3%; in assay [6], 80.8%. For the same compound, the growth in [7] is 56.9%; in assay [8] it was 68.7%; in [9], 83.6%; in [10] it was 87.5%; in [11] it was 89.6%; in [12], 76.2%. Also, the growth in assay [13] is 85%; in assay [14], 74.1%; in [15] it was 98.2%; in [16], 79.1%; in assay [17], 99.4%; in [18], 93.2%. Moreover, the growth in assay [19] was 85%; in [20], 84.6%.

Consider `O=C(O)C(Cc1ccccc1)N1C(=O)/C(=C/C(Cl)=C/c2ccc([N+](=O)[O-])cc2)SC1=S` (stereo not given), for which the growth was 16.1% in assay [1]; 71.2% in assay [2]; 70.9% in assay [3]; 47.7% in assay [4]; 50.1% in assay [5]; 20% in assay [6]. Besides, the growth in [7] is 0.83% (active); in assay [8], 81.2%; in assay [9] it was -31.6% (active); in assay [10], 17.4%; in assay [11], 35%; in assay [12], 9.61% (active). For the same compound, the growth is 3.53% (active) in assay [13]; 29.5% in assay [14]; -47.1% (active) in [15]; 19.2% in assay [16]; 88.8% in assay [17]; 29.6% in [18]. Moreover, the values for the growth in [19] and in assay [20] were 18.1% and -13.7% (active), respectively.

Regarding `COc1ccc(-c2nc(-c3nc4ccc(F)cc4[nH]3)cc3c2[nH]c2ccccc23)cc1`, the growth in assay [1] is 53.3%; in assay [2], 70.6%; in assay [3], 19%; in [4] it was 48.7%; in [5], 10.5%; in assay [6], 31.8%. Moreover, the growth in assay [7] is 44.4%; in [8] it was 14.3%; in assay [9], 63.2%; in assay [10], 44.1%; in assay [11] it was 25.6%; in assay [12], 20.3%. In addition, the growth is 39.1% in [13]; 43.6% in [14]; 56.5% in assay [15]; 41.3% in [16]; 55.5% in assay [17]; 69.1% in [18]. For the same compound, the growth in [19] was 9.58% (active); in assay [20] it was 36%.

For the compound `COc1cc(/C=C2\C=C(c3ccc(F)cc3)N(Cc3ccccc3)C2=O)cc(OC)c1OC`, the growth in [1] was 62.6%; in assay [2], 56.7%; in assay [3] it was 61.4%; in assay [4], 108%; in [5] it was 66.4%; in assay [6], 35%. In addition, the growth in assay [7] was 90.6%; in assay [8], 56.4%; in assay [9] it was 66.6%; in assay [10], 82.7%; in assay [11], 94.8%; in assay [12] it was 56.1%. For the same compound, the growth in assay [13] is 90.7%; in [14] it was 78.7%; in assay [15], 64.5%; in assay [16], 77.4%; in assay [17] it was 83.6%; in assay [18], 87%. The growth in assay [19] was 79.3%; in assay [20] it was 76.2%.

As to `CCCCCCCCCCn1cc[n+](C)c1`, the growth is 28.8% in assay [1]; 30.4% in assay [2]; 57.1% in assay [3]; 38.2% in [4]; 23.6% in assay [5]; 51.9% in assay [6]. The growth is -19.9% (active) in [7]; 32.6% in assay [8]; 47.8% in assay [9]; 8.8% (active) in assay [10]; 75.4% in assay [11]; 64.2% in [12]. Besides, the growth in assay [13] is 8.94% (active); in assay [14] it was 41.5%; in assay [15], -20.8% (active); in assay [16], 58.7%; in assay [17], 9.99% (active); in [18], 30.5%. The growth in assay [19] is -12.4% (active); in assay [20], 24.6%.
